Hits are enriched below; roughly 3.5% of the tested compounds scored in any of these assays.
TEAD-YAP block – TEAD-YAP interaction inhibition, primary screen, TEAD-YAP interaction inhibitor project, luminescence, HEK-TIYL cells | 640,000 tested, 1.4% active | inhibition, % at 9.12 µM | TEAD-Gal4/YAP UAS-luciferase luminescence; in the data active = inhibition above about 32%;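 note: 0% = median of test compound wells and 100% = reference inhibitor wells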
MITF inh – MITF inhibitors, primary screen, biochemical, AlphaScreen, human. AlphaScreen MITF homodimerization, bead proximity signal. inhibition, % at 2.6 µM. 650,000 tested, 0.91% active. AID 1259374, 2018; in the data active = inhibition above about 50%;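 note: 0% = vehicle wells with protein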
Target sequence (O75030 whole entry, looked up): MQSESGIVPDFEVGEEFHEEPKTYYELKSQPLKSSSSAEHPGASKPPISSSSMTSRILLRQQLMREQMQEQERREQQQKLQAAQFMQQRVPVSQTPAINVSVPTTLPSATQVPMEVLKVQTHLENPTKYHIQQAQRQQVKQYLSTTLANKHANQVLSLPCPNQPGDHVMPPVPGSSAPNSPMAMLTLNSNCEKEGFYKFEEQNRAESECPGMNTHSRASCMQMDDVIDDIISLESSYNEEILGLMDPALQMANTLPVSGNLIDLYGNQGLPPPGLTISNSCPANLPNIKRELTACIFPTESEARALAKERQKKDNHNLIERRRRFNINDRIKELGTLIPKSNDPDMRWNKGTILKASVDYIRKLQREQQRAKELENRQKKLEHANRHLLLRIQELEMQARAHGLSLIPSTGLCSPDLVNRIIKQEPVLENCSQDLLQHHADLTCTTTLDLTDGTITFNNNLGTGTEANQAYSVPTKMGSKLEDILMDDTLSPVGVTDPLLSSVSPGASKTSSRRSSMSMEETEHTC
GPR151 ag – activators of human GPR151, primary screen, cell-based, PathHunter beta-arrestin, luminescence; AID 1508602, 2020; G-protein coupled receptor 151 (Homo sapiens), Q8TDV0; PathHunter beta-arrestin GPR151 cells; activation, % at 11.2 µM; 650,000 tested, 1% active; in the data active = activation above about 4.9%;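 note: 0% = median of compound wells and 100% = cells with positive control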
FBW7 act – FBW7 E3 ligase activators, primary screen, biochemical, AlphaScreen, human. AlphaScreen FBW7–phospho-cyclin E peptide binding, activator screen. F-box/WD repeat-containing protein 7 (Homo sapiens), Q969H0. 650,000 tested, 0.13% active. normalized activity (activation), % at 26.1 µM; in the data active = normalized activity above about 1.9%;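 note: purified mutant Fbw7 with reduced substrate affinity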
The depositor's hits bear a star; . = not tested or not shown.

SMILES | TEAD-YAP block | MITF inh | GPR151 ag | FBW7 act
COc1ccc(/C=N/Nc2nncc(=O)[nH]2)cc1 | -4 | 4 | -1 | 0
Cc1nc2ccc3nc(NC(=O)c4ccco4)sc3c2s1 | -48 | -20 | 1 | 26*
COc1cccc(C(=O)/C=C/Nc2ccc([N+](=O)[O-])cc2OC)c1 | 35* | 1 | 0 | 0
O=C(COc1ccccc1)N1CCN(c2ccc(Nc3ccncc3)nn2)CC1 | -5 | 2 | 2 | 2.0*
CO[C@H](C(=O)[C@@H](O)[C@@H](C)O)[C@@H]1Cc2cc3cc(O[C@H]4C[C@@H](O[C@H]5C[C@@H](O)[C@H](O)[C@@H](C)O5)[C@H](O)[C@@H](C)O4)c(C)c(O)c3c(O)c2C(=O)[C@H]1O[C@H]1C[C@@H](O[C@H]2C[C@@H](O[C@H]3C[C@](C)(O)[C@H](O)[C@@H](C)O3)[C@@H](O)[C@@H](C)O2)[C@H](O)[C@@H](C)O1 | 92* | 36 | -2 | 0
Cc1cc(C)nc(/N=C(\N)Nc2ccc(CC(=O)OC(C)C)cc2)n1 | 40* | -6 | 1 | 0
COc1cc(CN2Cc3ccccc3OC(C)C2)cc(OC)c1O (stereo not given) | -10 | -5 | 0 | 0
COC(=O)c1ccc(C)c(NS(=O)(=O)c2ccc3c(c2)OCCO3)c1 | 57* | 3 | 1 | 0
O=C(NCC1CCCO1)c1ccc(Cn2c(=S)[nH]c3ccc(Br)cc3c2=O)cc1 (stereo not given) | 0 | -1 | 2 | 0
CN1CCN(CC(O)COc2cccc3ccccc23)CC1 (stereo not given) | 10 | 9 | -1 | 0
CCN(CC)CCNc1nc2c(c(=O)[nH]c(=O)n2C)n1CC(C)O (stereo not given) | -2 | 17 | 1 | 0
COc1ccc(CCNC(=O)CSc2nc3ccc(Br)cc3c3nc4ccccc4n23)cc1OC | -13 | 6 | -2 | 1.9*
CC(=O)Nc1ccc(C(=O)OCC(=O)Nc2cc(C)cc(C)c2)cc1 | 4 | 9 | 1 | 0
O=C(O)CCCCCN1C(=O)/C(=C\c2ccco2)SC1=S | 37* | 43 | 0 | 0
CC1(Cc2ccc(F)cc2)C(=O)Nc2ccc(-c3cccnc3)cc21 (stereo not given) | 38* | 6 | 0 | 0
CC(=O)C1=C(C)NC(SCC(=O)c2ccccc2)=C(C#N)C1c1ccco1 (stereo not given) | -19 | 14 | -1 | 1
COC(=O)N/N=C/c1ccc(Br)s1 | -11 | -5 | -1 | 0
O=c1c2c3c(sc2n2cnnc2n1Cc1ccccc1)CCCC3 | -5 | 18 | 0 | 1.9*
COc1cccc(N2C(=O)/C(=C/c3ccc([N+](=O)[O-])o3)C(=O)NC2=S)c1 | 12 | 71* | -2 | 0
O=C(Oc1ccc([N+](=O)[O-])cc1)c1cccc(S(=O)(=O)N2CCCCC2)c1 | -7 | 18 | 2 | 0
c1ccc(Nc2nc(Nc3cccnc3)nc3nc[nH]c23)cc1 | 58* | -4 | 1 | 0
CCC(=O)Nc1ccc(C2=Nn3c(COc4ccc(OC)cc4)nnc3SC2)cc1 | 48* | -5 | -2 | 0
O=C(Cn1c(C2CC2)nc2c(cnn2-c2ccccc2)c1=O)NCc1ccco1 | 14 | -6 | 3 | 0
Fc1ccccc1-c1cnn2c(N3CCOCC3)ccnc12 | 64* | -66 | -5 | 0
Cc1ccc(-n2c(C)cc(C=C3C(=O)N(C)C(=S)N(C)C3=O)c2C)nc1 | 10 | 1 | 0 | 0
SMILES | TEAD-YAP block | MITF inh | GPR151 ag | FBW7 act
O=C(Nc1cccc(I)c1)c1ccc(Cl)c([N+](=O)[O-])c1 | 33* | 21 | -3 | 0
COc1ccccc1C1CC(=O)Nc2cc(C)c(C)cc21 (stereo not given) | 57* | 14 | 2 | 0
Cc1ccc(/C(O)=C2/C(=O)C(=O)N(Cc3cccnc3)C2c2cccnc2)cc1 (stereo not given) | 4 | 22 | -1 | 1
COc1ccc(CCn2c(=S)[nH]c3cc(C(=O)N4CCOCC4)ccc3c2=O)cc1OC | 9 | -20 | 4 | 0
OCC1CCCN1c1nc(NC2CCN(Cc3ccccc3)CC2)c2ncn(C3CCCCC3)c2n1 (stereo not given) | -15 | 2 | -1 | 0
COc1ccc(-c2cc(=O)c3cc(O)ccc3o2)cc1 | 43* | 9 | -3 | 0
Cc1ccc(-c2c(Nc3ccc(C)c(F)c3)c(=O)c2=O)cc1 | 9 | 9 | 0 | 0
Cn1c(=O)c2ncn(CC(=O)N/N=C/c3cc(Cl)ccc3O)c2n(C)c1=O | 8 | 42 | 2 | -1
Cc1ccc(Cn2c(C)c(C=O)c(C(=O)O)c2C)cc1 | 2 | 13 | 2 | 0
COc1ccc(N(CC(=O)Nc2cccc(Cl)c2)S(C)(=O)=O)cc1Cl | -7 | -9 | 0 | 0
CC1=C(C(=O)OCCc2ccccc2)C(c2ccc(Cl)c(Cl)c2)C2=C(CCCC2=O)N1 (stereo not given) | -5 | -19 | 0 | 0
COc1cc2nc(Oc3ccccc3)nc(Nc3ccccc3)c2cc1OC | 38* | 1 | 1 | 0
CCOC(=O)C(C)Oc1ccc2cc(-c3ccc(OC)c(OC)c3)c(=O)oc2c1 (stereo not given) | 7 | -12 | -8 | 2.3*
Cc1ccc(C(NC(=O)C(C)C)c2ccc3cccnc3c2O)cc1 (stereo not given) | 86* | 21 | 0 | -1
CCCCC[C@H](O)/C=C/[C@H]1[C@H](O)CC(=O)[C@@H]1C/C=C\CCCC(=O)NCCO | . | 3 | 1 | .
Cc1c(C(=O)N2CCN(c3ccc(F)cc3)CC2)sc2ncnc(N3CCCCC3C)c12 (stereo not given) | -11 | -3 | -1 | 0
CN(C)CCNCCOCCOc1cccc(C(F)(F)F)c1 | 9 | 8 | 0 | 0
O=C(CN1C(=O)CSC1=O)Nc1ccc(Cl)c(Cl)c1 | 1 | -2 | 3 | 0
COc1ccc(C(NC(=O)C(C)C)c2ccc3cccnc3c2O)cc1OC (stereo not given) | 90* | 62* | 1 | -2
O=[N+]([O-])c1cccc(C(Nc2nccs2)c2ccc3cccnc3c2O)c1 (stereo not given) | 38* | 37 | -1 | 0
N#Cc1ccc(-c2cnc3ccc(NCCc4cccnc4)nn23)cc1 | 34* | 15 | -1 | 0
CC(=N)C1=C(O)CN(c2ccccc2)C1=O | 4 | 3 | -1 | 1
COc1cc(OC)cc(C(=O)N(CCN(C)C)c2nc3ccccc3s2)c1 | -4 | -2 | -2 | 0
O=C(NCc1ccc(C(F)(F)F)nc1)c1ccc2cncc(-c3ccccc3)c2n1 | 49* | 13 | 1 | 0
O=C(O)c1ccc(NC(=O)c2ccc(Oc3ccccc3)cc2)cc1 | 39* | 13 | -1 | 0
SMILES | TEAD-YAP block | MITF inh | GPR151 ag | FBW7 act
Cc1ccc(-c2nc(-c3ccccn3)no2)cc1 | 95* | 4 | -11 | 0
COc1ccccc1CN1CCN(S(C)(=O)=O)CC1 | 3 | -4 | 1 | 1
COc1ccccc1-c1ccc(=O)n(CC(=O)Nc2ccc(C(=O)N3CCCC3)cc2)n1 | -3 | 4 | -1 | 4.1*
CCn1c2ccccc2c2cc(CN3CCN(S(=O)(=O)c4ccc(OC)cc4)CC3)ccc21 | 6 | -15 | -1 | 0
C=CCNC(=O)COC(=O)c1cc(Cl)cc(Cl)c1 | -2 | -13 | -2 | 0
CC(=O)c1cccc(NC(=O)Nc2cccnc2)c1 | 33* | 6 | 0 | 0

Compound activity as filed in PubChem.
